Each structure is given as a SMILES string. Calls of active or inactive are those of the source. How the source made its calls: active means hit-call score of the fitted dose curve at least 0.9, where 1 is the maximum; inactive means score below 0.9.

Read-out in the test: succinate dehydrogenase complex iron sulfur subunit B (SDHB), SDHB (gene 6390)
The experiment in a line: LTEA_HepaRG_SDHB: Life Technologies and Expression Analysis (LTEA) Assay for succinate dehydrogenase complex iron sulfur subunit B (SDHB) using HepaRG (AID 2283528). Conditions: mRNA level, 48 h; actives raise or lower the signal. The procedure: LTEA_HepaRG is a cell based, multiplexed-readout assay that uses HepaRG, a human liver cell line, with measurements taken at 48 hours after chemical dosing on a 96-well plate.LTEA_HepaRG_SDHB is one of 102 assay component(s) measured in the LTEA HepaRG cell culture assay. It is a marker of Cell proliferation, survival, death.Data from the assay component LTEA_HepaRG_SDHB was analyzed into 1 endpoint. This assay endpoint, LTEA_HepaRG_SDHB, was analyzed with bidirectional fitting relative to DMSO as the negative control and baseline of activity. Using a type of inducible reporter, measures of mRNA induction for gain or loss-of-signal activity can be used to understand regulation of transcription factor activity. To generalize the intended target to other relatable targets, this assay endpoint is annotated to the oxidoreductase intended target family, where the subfamily is ubiquinone.
A total of 1060 chemcials from the ToxCast library were tested in eight-point concentration-response experiments. Cell culture and cytotoxicity assays were conducted at Thermo Fisher Scientific's Custom Services facility (Madison, WI). A single lot of human HepaRG cells (Thermo Fisher Scientific, Frederick, MD) was used for the cell culture experiments. 96-well format collagen type I coated plates of human HepaRG cells were prepared using established methods. Briefly, cryopreserved HepaRG cells were thawed, plated at a density of approximately 100,000 cells/well in HepaRG Thaw, Plate, and General Purpose media (HPRG770, Thermo Fisher Scientific), and incubated for 48 hours. 0.5% DMSO was selected as vehicle control to balance the requisite need of DMSO in HepaRG cultures to maintain differentiation (for example, baseline metabolism, proportions of hepatocytes vs. cholangiocytes), while enabling further hepatic receptor pathway activation (for example, PXR and CAR) in response to chemical exposure. 48 hours after plating, the culture medium was replaced with HepaRG Serum-Free Incudtion Media. Cells were exposed to each test chemical in duplicate and maintained in CO2 incubators for another 48 hours. Chemical plates were thawed to room temperature and 200x concentrations of treatment groups were prepared. 8-point conentration-reponse curves were made with the highest exposure at 100 uM, followed by half-log dilutions, all in 0.5% DMSO. Each test plate contained variouse controls, induction positive controls (1mM phenobarbital), cytotoxicity positive controls ([…] aflatoxin B1), vehicle controls (0.5% DMSO), and total lysis controls (0.5% DMSO). Cell morphology images were taken using an Essen IncuCyte FLR automated microscope, with six 96-well plates imaged in about 24 minutes. Images were captured and exported and JPEG files. Spent culture media was transfered to black-well plates for the LDH assay, and remaining media was sorted at -80 C for later use. Cells were treated with RLT buffer and frozen until shipped for gene expression analysis. Total RNA was isolated from the cell suspension in 75 uL of Buffer RLT (Qiagen, Germantown, MD 20874) by Quintiles/Expression Analysis (Durham, NC) using a custom isolation procedure. Total RNA from each plate well was transferred to a preamplification plate. Fluidigm's 96.96 Dynamic ArrayTM (Fluidigm, Amsterdam, the Netherlands) technology was used for gene expression analyses by quantitative reverse transcription polymerase chain reaction (qRT-PCR, performed by Quintiles/Expression Analysis, Durham, NC)89. Standard TaqManTM Assays (Applied Biosystems/ThermoFisher Scientific, Foster City, CA) were used to assess the expression of 93 genes selected based on their selectivity and sensitivity to important hepatic receptors known to be modulated by environmental chemicals; importance in human hepatocyte functionality; and hepatotoxicity. […]
Take `O=C(N[C@H]1CN2CCC1CC2)c1cc2ccoc2cn1`: the call was inactive.
Still for that read-out and setting: the entry for `CN(C)CCO` is “inactive”; for `Cc1ccc(O)c(C)c1` it is “inactive”.
Same read-out and setting: the entry for `CC1=C2C[C@H]3[C@@H](CC=C4C[C@@H](O)CC[C@@]43C)[C@@H]2CC[C@]12O[C@@H]1C[C@H](C)CN[C@H]1[C@H]2C` is “inactive”.
Still for that read-out and setting: the entry for `O=NN(c1ccccc1)c1ccccc1` is “inactive”.
For `CN(C)c1nc(=O)n(C2CCCCC2)c(=O)n1C`, the result was inactive.
On the same count and under the same terms, the same measure for `Oc1ccc(Cl)cc1Cl`: “inactive”.
Turning to `CO/C=C(/C(=O)OC)c1ccccc1COc1cccc(C(F)(F)F)n1`, the compound was classed as inactive.
On the same count and under the same terms, the entry for `ClC(Cl)=C(c1ccc(Cl)cc1)c1ccc(Cl)cc1` is “inactive”; for `O=C(O)C(F)(F)C(F)(F)C(F)(F)C(F)(F)C(F)(F)F` it is “inactive”; for `COS(=O)(=O)OC` it is “inactive”.
Same read-out and setting: the same measure for `Cc1ccccc1O`: “inactive”; for `CCNc1nc(NC(C)C)nc(SC)n1`: “inactive”; for `CCC(C)(CC)c1cc(NC(=O)c2c(OC)cccc2OC)on1`: “inactive”.
Same read-out and setting: the entry for `Cc1ccccc1[N+](=O)[O-]` is “inactive”; for `CCCN(CCC)N=O` it is “inactive”.
As for `Clc1ccc(C(Cl)(Cl)Cl)cc1`, the outcome was inactive.
For orientation: AC50 means the concentration giving half of the maximal activity seen. Take `NS(=O)(=O)C(F)(F)C(F)(F)C(F)(F)C(F)(F)C(F)(F)C(F)(F)C(F)(F)C(F)(F)F`: the AC50 is 4.97 µM (active).
Take `Clc1ccc(Cl)cc1`: the compound was classed as inactive.
Still for that read-out and setting: the same measure for `ClC1=C(Cl)[C@]2(Cl)[C@@H]3[C@@H]4C[C@@H]([C@H]5O[C@@H]45)[C@@H]3[C@@]1(Cl)C2(Cl)Cl`: “inactive”.
On to `CC(c1ccc(O)cc1)(c1ccc(O)cc1)c1ccc(O)cc1`, for which the AC50 was 50 µM (active).
On to `ClC1=C(Cl)[C@]2(Cl)[C@@H]3[C@H]4C[C@H]([C@@H]5O[C@H]45)[C@@H]3[C@@]1(Cl)C2(Cl)Cl`, for which the outcome was inactive.
Still for that read-out and setting: the same measure for `COc1ccc(O)c(C(C)(C)C)c1`: “inactive”; for `CCOC(=O)C(O)(c1ccc(Cl)cc1)c1ccc(Cl)cc1`: “inactive”; for `O=S(=O)(O)C(F)(F)C(F)(F)C(F)(F)C(F)(F)F`: “inactive”.
Same read-out and setting: the entry for `CCCCCCOC(=O)c1ccccc1C(=O)OCCCCCC` is “inactive”; for `CCC(=O)O[C@H]1CC[C@H]2[C@@H]3CCC4=CC(=O)CC[C@]4(C)[C@H]3CC[C@]12C` it is “inactive”; for `CCCCCCCCCc1ccc(O)cc1` it is “inactive”.
Still for that read-out and setting: the same measure for `N#Cc1ccc(N(CC(N)=O)CC(F)(F)F)cc1C(F)(F)F`: “inactive”.
Take `C[C@]12CCC(=O)C=C1CC[C@@H]1[C@@H]2CC[C@@]2(C)[C@H]1CC[C@]2(C)O`: the compound was classed as inactive.
As for `CC#Cc1cc(C)nc(Nc2ccccc2)n1`, the result was inactive.
Still for that read-out and setting: the entry for `CC(C)(c1ccccc1)c1ccc(O)cc1` is “inactive”; for `CCCCCCCCOC(=O)c1ccccc1C(=O)OCCCCCCCC` it is “inactive”.
`Nn1cnnc1`: the compound was called inactive.
Turning to `O=C(O)C(F)(F)C(F)(F)C(F)(F)C(F)(F)C(F)(F)C(F)(F)C(F)(F)C(F)(F)C(F)(F)F`, the half-maximal activity concentration (AC50) is 88.9 µM (active).
On to `CC(C)(O)C(=O)Nc1ccc([N+](=O)[O-])c(C(F)(F)F)c1`, for which the compound was classed as inactive.
In the case of `Oc1c(Cl)c(Cl)c(Cl)c(Cl)c1Cl`, the concentration at half-maximal activity (AC50) was 2.04 µM (active).
As to `Cc1cc2c3c(c1)C(c1ccccc1)=N[C@@H](NC(=O)c1ccncc1)C(=O)N3CC2`, the compound was classed as inactive.
Take `O=S(=O)(O)C(F)(F)C(F)(F)C(F)(F)C(F)(F)C(F)(F)C(F)(F)F`: the concentration at half-maximal activity (AC50) was 8.54 µM (active).
For the compound `CCOP(=S)(OCC)SCSC(C)(C)C`, the compound was called inactive.

The record behind these values is PubChem BioAssay (EPA / NIEHS).
